Source: paper PMC5540273 (PLoS ONE, 2017)

System: MAP3K4
Conditions: concentration: 1 μM, replicates: in singlicate; n = 1
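Also: KINOMEscan kinase panel screen.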

| Compound | %Inh [%] |
| --- | --- |
| Cn1cnc2c(N)ncnc21 [SKF-97623] | 0 |
| Cc1ccc(NC(=O)Nc2ccccc2)cc1-c1ccc(C(=O)Nc2ccncc2)cc1 [GSK1398471] | 0 |
| CCn1c(-c2c(N)noc2C)nc2cnccc21 [SB-737856] | 19 |
| COc1ccc(Nc2nccc(-c3ccc(NC(=O)c4cc5cc(F)ccc5[nH]4)cc3)n2)cc1 [GSK1229496] | 0 |
| Nc1cccc(-c2ccc3c(N)n[nH]c3c2)n1 [GSK2192730] | 25 |
| CS(=O)(=O)CCNCc1nc(-c2ccc3ncnc(Nc4ccc(OCc5ccccc5)c(Cl)c4)c3c2)cs1.Cl [GW582764] | 20 |
| COc1ccc(Nc2nccc(N3CCC(NC(=O)C(C)c4ccc(Cl)cc4)C3)n2)cc1 (stereo not drawn) [GSK1379735] | 16 |
| Cc1cnc(N)c(/C=C/c2cncc(C(=O)NCCc3ccc(Cl)cc3Cl)c2)c1.Cl [GSK190937] | 0 |
| O=C(Nc1n[nH]c2nc(-c3cccs3)c(Br)cc12)C1CC1 [SB-735297] | 19 |
